Experimental data as given in PubChem BioAssay AID1159580 (chemical genetic matrix, 2015).
“And” between values parts separate entries of the source, which are not always exact repeats. Equal entries are not always repeated. Screen size: about 5,500 compounds; about 2,000 (36%) were called active. Roughly 18% stayed inconclusive and do not appear here. Rule as the data show it: active = normalized growth mostly below about 0.91 (no sharp cut-off); inconclusive = no clear call, values can overlap the other calls; inactive = mostly above about 0.92. The list shows a part of the results.

Assay: chemical genetic growth profiling, strain panel (AID 1159580);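 also: tested at 20 µM; growth read once vehicle control cultures reached saturation at 30 °C; 1 = growth at the plate median or of vehicle wells; lower values mean less growth of the strain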
Settings: S. cerevisiae deletion strains, growth OD

Measured: normalized growth

COc1ccc(-c2cc(C(F)F)nn2-c2ccc(S(N)(=O)=O)cc2)cc1F
inactive: locus YAL013W, strain DEP1, active compounds read low 1 | locus YAL021C, strain ccr4, active compounds read low 0.991 | locus YAL026C, strain drs2, active compounds read low 1.02 | locus YAL030W, strain snc1, active compounds read low 1.01 | locus YBL061C, strain skt5, active compounds read low 1 | locus YBR009C, strain hhf1, active compounds read low 1 | locus YBR021W, strain FUR4, active compounds read low 1.02 | locus YBR023C, strain chs3, active compounds read low 0.992 | locus YBR171W, strain sec66, active compounds read low 1.01 | locus YBR229C, strain ROT2, active compounds read low 1.01 | locus YBR231C, strain swc5, active compounds read low 1.01 | locus YBR279W, strain paf1, active compounds read low 1 | locus YCL011C, strain gbp2, active compounds read low 1.01 | locus YCL016C, strain dcc1, active compounds read low 0.992 | locus YCL029C, strain bik1, active compounds read low 1.01 | locus YCL069W, strain vba3, active compounds read low 1 | locus YCR088W, strain abp1, active compounds read low 1 | locus YDL005C, strain med2, active compounds read low 1 | locus YDL035C, strain GPR1, active compounds read low 1.02 | locus YDL040C, strain nat1, active compounds read low 1.01 | locus YDL074C, strain BRE1, active compounds read low 0.997 | locus YDL101C, strain DUN1, active compounds read low 1 | locus YDL134C, strain PPH21, active compounds read low 0.994 | locus YDL185W, strain tfp1, active compounds read low 1.01 | locus YDL192W, strain arf1, active compounds read low 1.01 | locus YDR001C, strain nth1, active compounds read low 1.02 | locus YDR069C, strain doa4, active compounds read low 1.01 | locus YDR101C, strain arx1, active compounds read low 1.01 | locus YDR137W, strain rgp1, active compounds read low 1.04 | locus YDR150W, strain NUM1, active compounds read low 0.999 | locus YDR159W, strain sac3, active compounds read low 1.01 | locus YDR162C, strain NBP2, active compounds read low 0.988 | locus YDR195W, strain ref2 0.988 | locus YDR297W, strain sur2, active compounds read low 1.01 | locus YDR318W, strain mcm21, active compounds read low 1.02 | locus YDR334W, strain swr1, active compounds read low 1.02 | locus YDR335W, strain msn5, active compounds read low 1 | locus YDR388W, active compounds read low 1.02 | locus YDR392W, strain spt3, active compounds read low 0.922 | locus YDR502C, strain sam2, active compounds read low 0.996 | locus YEL003W, strain gim4, active compounds read low 1 | locus YEL037C, strain rad23, active compounds read low 1.01 | locus YEL061C, strain CIN8 (second series), active compounds read low 1.01 | locus YEL061C, strain CIN8, active compounds read low 1 | locus YER015W, strain faa2, active compounds read low 0.987 | locus YER016W, strain bim1, active compounds read low 1 | locus YER110C, active compounds read low 1.03 | locus YER111C, strain swi4, active compounds read low 0.999 | locus YER155C, strain BEM2 (second series), active compounds read low 0.887 | locus YER155C, strain BEM2, active compounds read low 0.998 | locus YER167W, strain BCK2, active compounds read low 1.01 | locus YFR010W, strain ubp6, active compounds read low 1.02 | locus YGL078C, strain dbp3, active compounds read low 0.996 | locus YGL086W, strain mad1, active compounds read low 1.03 | locus YGL167C, strain pmr1, active compounds read low 0.999 | locus YGL173C, strain kem1, active compounds read low 0.998 | locus YGL227W, strain vid30, active compounds read low 1.01 | locus YGL240W, strain doc1, active compounds read low 0.961 | locus YGL248W, strain PDE1, active compounds read low 0.997 | locus YGL253W, strain hxk2, active compounds read low 1.01 | locus YGR078C, strain PAC10, active compounds read low 0.994 | locus YGR135W, strain pre9, active compounds read low 0.982 | locus YGR229C, strain SMI1, active compounds read low 0.989 | locus YGR252W, strain gcn5, active compounds read low 1.08 | locus YHR013C, strain ard1, active compounds read low 1.06 | locus YHR027C, strain rpn1, active compounds read low 1.01 | locus YHR030C, strain SLT2, active compounds read low 1.01 and 1.05 | locus YHR079C, strain IRE1 (second series), active compounds read low 1.02 | locus YHR079C, strain IRE1, active compounds read low 1.06 | locus YHR094C, strain hxt1, active compounds read low 1.01 | locus YHR129C, strain ARP1, active compounds read low 1 | locus YHR142W, strain chs7, active compounds read low 0.999 | locus YHR200W, strain rpn10, active compounds read low 1.02 | locus YIL066C, strain RNR3, active compounds read low 1.01 | locus YIL073C, strain SPO22, active compounds read low 1.07 | locus YIL125W, strain kgd1, active compounds read low 1.01 | locus YIR030C, strain dcg1, active compounds read low 1.01 | locus YJL092W, strain hpr5, active compounds read low 1 | locus YJL095W, strain BCK1 (second series), active compounds read low 0.997 | locus YJL095W, strain BCK1, active compounds read low 0.996 and 1.02 | locus YJL115W, strain asf1, active compounds read low 1.01 | locus YJL129C, strain trk1, active compounds read low 0.967 | locus YJL134W, strain LCB3, active compounds read low 1 | locus YJL154C, strain vps35, active compounds read low 0.999 | locus YJL164C, strain tpk1, active compounds read low 0.992 | locus YJL166W, strain qcr8, active compounds read low 0.984 | locus YJL168C, strain set2, active compounds read low 1.02 | locus YJL187C, strain SWE1 (second series), active compounds read low 0.995 | locus YJL187C, strain SWE1, active compounds read low 1 | locus YJR043C, strain POL32, active compounds read low 1.03 | locus YJR066W, strain TOR1, active compounds read low 1.01
